Measurements reported in PubChem BioAssay AID1159580 (chemical genetic matrix, 2015).
The campaign covered roughly 5,500 compounds. About 2,000 (36%) were called active. Roughly 18% stayed inconclusive and do not appear here. No stated cut-off is given here; in the data, active means normalized growth mostly below about 0.91 (no sharp cut-off); inconclusive means no clear call, values can overlap the other calls; inactive means mostly above about 0.92. The list shows a part of the results.

Assay: chemical genetic growth profiling, strain panel (AID 1159580);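 further: tested at 20 µM; growth read once vehicle control cultures reached saturation at 30 °C; 1 = growth at the plate median or of vehicle wells; lower values mean less growth of the strain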
Details: S. cerevisiae deletion strains, growth OD

Measured: normalized growth

COc1ccc(-c2coc3cc(OC)cc(OC)c3c2=O)cc1
inactive: locus YAL021C, strain ccr4, hits give low values 1 | locus YAL026C, strain drs2, hits give low values 0.985 | locus YAL030W, strain snc1, hits give low values 0.987 | locus YBL061C, strain skt5, hits give low values 0.972 | locus YBR009C, strain hhf1, hits give low values 0.988 | locus YBR023C, strain chs3, hits give low values 0.97 | locus YBR171W, strain sec66, hits give low values 0.994 | locus YBR231C, strain swc5, hits give low values 0.989 | locus YBR279W, strain paf1, hits give low values 0.993 | locus YCL011C, strain gbp2, hits give low values 0.979 | locus YCL016C, strain dcc1, hits give low values 0.997 | locus YCL061C, strain MRC1, hits give low values 0.989 | locus YCL069W, strain vba3, hits give low values 0.996 | locus YCR088W, strain abp1, hits give low values 0.991 | locus YDL005C, strain med2, hits give low values 1 | locus YDL040C, strain nat1, hits give low values 0.987 | locus YDR001C, strain nth1, hits give low values 0.984 | locus YDR069C, strain doa4, hits give low values 1 | locus YDR137W, strain rgp1, hits give low values 0.974 | locus YDR159W, strain sac3, hits give low values 0.987 | locus YDR195W, strain ref2 1.04 | locus YDR297W, strain sur2, hits give low values 0.983 | locus YDR334W, strain swr1, hits give low values 1 | locus YDR335W, strain msn5, hits give low values 0.997 | locus YDR392W, strain spt3, hits give low values 0.843 | locus YEL003W, strain gim4, hits give low values 0.987 | locus YEL037C, strain rad23, hits give low values 0.988 | locus YEL061C, strain CIN8 (second series), hits give low values 0.99 | locus YER015W, strain faa2, hits give low values 0.99 | locus YER016W, strain bim1, hits give low values 0.99 | locus YER111C, strain swi4, hits give low values 0.991 | locus YER155C, strain BEM2 (second series), hits give low values 0.946 | locus YFR010W, strain ubp6, hits give low values 1 | locus YGL167C, strain pmr1, hits give low values 0.982 | locus YGL173C, strain kem1, hits give low values 0.98 | locus YGL227W, strain vid30, hits give low values 0.992 | locus YGL240W, strain doc1, hits give low values 0.982 | locus YGL253W, strain hxk2, hits give low values 0.995 | locus YHR013C, strain ard1, hits give low values 0.96 | locus YHR027C, strain rpn1, hits give low values 0.994 | locus YHR142W, strain chs7, hits give low values 0.93 | locus YJL092W, strain hpr5, hits give low values 0.991 | locus YJL095W, strain BCK1 (second series), hits give low values 1.01 | locus YJL115W, strain asf1, hits give low values 0.996 | locus YJL129C, strain trk1, hits give low values 0.969 | locus YJL154C, strain vps35, hits give low values 0.998 | locus YJL164C, strain tpk1, hits give low values 0.981 | locus YJL166W, strain qcr8, hits give low values 0.986 | locus YJL187C, strain SWE1, hits give low values 0.988 | locus YKL160W, strain elf1, hits give low values 0.986 | locus YKR026C, strain gcn3, hits give low values 0.988 | locus YKR091W, strain srl3, hits give low values 0.989 | locus YLL001W, strain dnm1, hits give low values 0.976 | locus YLL026W, hits give low values 0.987 | locus YLL041C, strain sdh2, hits give low values 0.991 | locus YLR027C, strain aat2, hits give low values 0.998 | locus YLR221C, strain rsa3, hits give low values 0.978 | locus YLR258W, strain gsy2, hits give low values 0.987 | locus YLR262C, strain YPT6 (second series), hits give low values 0.968 | locus YLR320W, strain mms22, hits give low values 0.971 | locus YLR342W, strain FKS1, hits give low values 0.994 | locus YLR357W, strain rsc2, hits give low values 0.988 | locus YLR370C, strain arc18, hits give low values 0.992 | locus YLR384C, strain iki3, hits give low values 0.987 | locus YML120C, strain ndi1, hits give low values 0.989 | locus YMR058W, strain fet3, hits give low values 0.987 | locus YMR125W, strain sto1, hits give low values 1.01 | locus YMR129W, hits give low values 0.987 | locus YMR205C, strain PFK2, hits give low values 0.959 | locus YMR231W, strain pep5, hits give low values 0.977 | locus YNL071W, strain lat1, hits give low values 0.988 | locus YNL209W, strain ssb2, hits give low values 0.995 | locus YNL248C, strain rpa49, hits give low values 0.999 | locus YNL322C, strain KRE1 (second series), hits give low values 0.994 | locus YNR049C, strain mso1, hits give low values 1 | locus YOR001W, strain rrp6, hits give low values 1.01 | locus YOR070C, strain gyp1, hits give low values 1.01 | locus YOR080W, strain dia2, hits give low values 1 | locus YOR083W, strain WHI5, hits give low values 0.984 | locus YOR106W, strain vam3, hits give low values 0.974 | locus YOR265W, strain rbl2, hits give low values 0.984 | locus YOR270C, strain vph1, hits give low values 0.885 | locus YOR290C, strain snf2, hits give low values 0.948 | locus YPL051W, strain arl3, hits give low values 0.972 | locus YPL078C, strain atp4, hits give low values 0.975 | locus YPL106C, strain sse1, hits give low values 0.964 | locus YPL240C, strain hsp82, hits give low values 0.984
